# From PubChem BioAssay (NCATS)
# A number with no mark means an inactive call. Inconclusive results are not listed. A call without a number means that no potency is given here. The source made the active and inactive calls. Unless noted, calls follow the shape of the dose curve; as a rule, active = well fitted curve in the direction sought with a large enough effect; inconclusive = small, poorly fitted or top-dose-only effect, or another doubt; inactive = no such curve, though single readings can be large; an effect the other way counts as inactive or inconclusive.
# Experiments:
# [1] = molecular target: 3',5'-cyclic-AMP phosphodiesterase 4B (Homo sapiens) (UniProt Q07343); assay: qHTS Assay for Inhibitors of PDE-IV (AID 607; active = well fitted activation curve with a large enough effect in the main read-out, with a control signal flat, not every such curve was filed as active); details: HEK293 ACTOne CNG channel cells, membrane potential fluorescence; series mostly up to 22.9 µM
# Procedure, shortened: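 ACTOne HEK293 cells carry a modified cAMP-gated CNG channel and express endogenous PDE4; plated 1000 cells/well, compounds up to 22.9 uM final. Membrane-potential dye fluorescence (ex 535/em 590) was read; parental cells received 10 uM forskolin + 100 uM RO 20-1724.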
# [2] = molecular target: Cytochrome P450 3A4 (Homo sapiens) (UniProt P08684); assay: qHTS Assay for Inhibitors and Substrates of Cytochrome P450 3A4 (AID 884); details: recombinant CYP3A4, Luciferin-PPXE luminescence; series mostly up to 57.1 µM; also: nearly all actives have a fitted effect of over 50% in size; also: potency is read from the fitted curve at half-maximal effect
# Procedure, shortened: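 20 nM human CYP3A4 with 25 uM Luciferin-PPXE (at KM) in 200 mM KPO4, preincubated 10 min with compound; NADPH regeneration started a 60 min RT reaction. Luciferin detected by luminescence, normalized to 57 uM ketoconazole as full inhibition.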
# [3] = molecular target: Cytochrome P450 3A4 (Homo sapiens) (UniProt P08684); assay: qHTS Assay for Activators of Cytochrome P450 3A4 (AID 885); details: recombinant CYP3A4, Luciferin-PPXE luminescence, 60 min; series mostly up to 57.1 µM; also: nearly all actives have a fitted effect of over 65% in size; also: potency is read from the fitted curve at half-maximal effect
# Procedure, shortened: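 20nM CYP3A4 + 25uM Luciferin-PPXE (=KM), 200mM KPO4; cpd 10 min RT; NADPH regen, 60 min RT; stop w/ detection buffer, 20 min; luminescence. Normalized to 57 uM ketoconazole.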
# [4] = molecular target: Cytochrome P450 2C9 (Homo sapiens) (UniProt P11712); assay: qHTS Assay for Inhibitors and Substrates of Cytochrome P450 2C9 (AID 883); details: recombinant CYP2C9, luciferin-H luminescence, 60 min; series mostly up to 57.1 µM; also: nearly all actives have a fitted effect of over 60% in size; also: potency is read from the fitted curve at half-maximal effect
# Procedure, shortened: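 Human CYP2C9 (10nM) with Luciferin-H at 100uM (its KM) in 25mM KPO4; compound preincubated 10 min at 37C, then NADPH regeneration for 60 min at 37C. Luciferin read by luminescence after detection reagent; normalized to 57uM sulphaphenazole as full inhibition.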
# [5] = Confirmation and Secondary Assay for Modulators of Hemoglobin Beta Chain Splicing at IVS2 654 locus (AID 910); details: HeLa EGFP-654 splicing reporter, GFP fluorescence, 48 h; series mostly up to 46.1 µM;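 also: HeLa cells stably carrying EGFP split by mutant beta-globin IVS2-654 intron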
# Procedure, shortened: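 HeLa cells stably expressing EGFP interrupted by β-globin IVS2-654 intron, seeded overnight in Opti-MEM/2% FCS, then treated 2 days at 37 °C. Restored splicing read as total peak GFP intensity per well by laser scanning cytometry (488 nm excitation, 500–520 nm emission); 500 nM antisense PNA as control.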
# [6] = Cellular Toxicity (caspase-3) HepG2 (AID 654); details: HepG2 caspase-3 activation, luminescence, 0% = DMSO only, 100% = tamoxifen; series mostly up to 92.2 µM;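 also: cells exposed to compound for 16 hours before reading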
# Procedure, shortened: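 Cells plated 5 hr at 37 °C, compound added, incubated 16 hr at 37 °C. Caspase-Glo 3/7 reagent followed, 20 min at room temperature, then luminescence read. Activation scored as signal increase; AC50 from Hill fit.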
# [7] = Cellular Toxicity (caspase-3) Jurkat (AID 655); details: Jurkat caspase-3 activation, luminescence, DMSO = 0%, tamoxifen = 100%; series mostly up to 92.2 µM;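 also: cells exposed to compound for 16 h at 37 °C before reading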
# Procedure, shortened: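 Caspase 3/7 activation is scored as increased luminescence in Jurkat cells cultured with compound for 16 hours in complete medium. AC50 values come from Hill fits of qHTS concentration-response data normalized to DMSO and 100 uM tamoxifen controls.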
# [8] = Cellular Toxicity (caspase-3) HUV-EC-C (AID 656); details: HUV-EC-C cells, caspase-3 activation (apoptosis), vehicle = 0, 100 µM tamoxifen = 100%; series mostly up to 92.2 µM
# Procedure, shortened: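 Read-out: luminescence proportional to caspase 3/7 activity, measured 20 min after adding Caspase-Glo 3/7 reagent. Cells (HUV-EC-C) had received compound for 16 hr at 37°C. Increases relative to DMSO and 100 uM tamoxifen gave concentration-response AC50 values.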
# [9] = Cellular Toxicity (caspase-3) SHSY5Y (AID 657); details: SH-SY5Y caspase-3 activation, DMSO zero, 10 µM staurosporine = 100%; series mostly up to 91.7 µM
# Procedure, shortened: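 Cells plated and incubated 5 h at 37 °C, dosed over a concentration range, incubated 16 h, then given Caspase-Glo 3/7 reagent for 1 h at room temperature before luminescence reading. Staurosporine (10 uM) defined full stimulation.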
# [10] = Cellular Toxicity (caspase-3) BJ (AID 658); details: BJ fibroblasts, luminescence, normalized: DMSO 0%, staurosporine 100%; series mostly up to 91.7 µM
# Procedure, shortened: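 BJ human foreskin fibroblasts, 1000 cells/well, treated 16 hours at 37 °C in complete medium; caspase 3/7 activity by Caspase-Glo luminescence after 1 hr at room temperature. Normalized to DMSO and 10 uM staurosporine; AC50 from Hill fits.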
# [11] = Cellular Toxicity (caspase-3) MRC-5 (AID 659); details: MRC-5 cells, luminescence, normalized: DMSO 0%, 10 µM staurosporine 100%; series mostly up to 91.7 µM
# Procedure, shortened: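 MRC-5 human normal lung fibroblasts, 1500 cells/well, treated 16 h at 37 °C in complete medium. Caspase 3/7 measured by Caspase-Glo luminescence after 1 h at room temperature. Normalized to DMSO and 10 uM staurosporine; AC50 from Hill fit.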
# [12] = Cellular Toxicity (caspase-3) Mesangial (AID 660); details: mesangial cells, normalized: DMSO 0%, 100 µM tamoxifen 100%; series mostly up to 91.7 µM
# Procedure, shortened: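 Mesangial cells, 1000/well, 5 h settle at 37 °C; compound 16 h, 37 °C; Caspase-Glo 3/7 reagent 20 min RT; luminescence. Norm.: DMSO = 0%, tamoxifen 100 uM = 100%. AC50, Hill fit.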
# [13] = Cellular Toxicity (caspase-3) SK-N-SH (AID 661); details: SK-N-SH caspase-3 activation, qHTS, DMSO as zero, staurosporine as full; series mostly up to 91.7 µM
# Procedure, shortened: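 Human neuroblastoma SK-N-SH, 1500 cells/well, 5 hr pre-incubation, then compound 16 hr, 37 °C. Caspase-Glo 3/7 reagent, 1 hr RT, luminescence. Norm. to DMSO/10 uM staurosporine; Hill-fit AC50.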
# [14] = Cellular Toxicity (caspase-3) H-4-II-E (AID 663); details: H-4-II-E rat hepatoma, scaled: DMSO 0%, 100 µM tamoxifen 100%; series mostly up to 92.2 µM;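 also: cells exposed to compound for 16 hr before readout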
# Procedure, shortened: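 Rat hepatoma H-4-II-E cells (1500/well) plated 5 hr, then exposed to compound titrations for 16 hr at 37 °C. Caspase-Glo 3/7 luminescence read after 20 min at RT; data normalized to DMSO and 100 uM tamoxifen, AC50 from Hill fits.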
# [15] = Cellular Toxicity (caspase-3) Hek293 (AID 664); details: HEK293 caspase-3 activation, DMSO = 0%, 100 µM tamoxifen = 100%; series mostly up to 92.2 µM;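 also: cells exposed to compound for 16 h at 37 °C before readout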
# Procedure, shortened: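 Cells plated, 5 hr at 37 °C; compounds added; 16 hr at 37 °C; Caspase-Glo 3/7 reagent, 20 min RT; luminescence read. Activation expressed relative to DMSO and 100 uM tamoxifen, AC50 by Hill model.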
# [16] = Cellular Toxicity (caspase-3) N2a (AID 665); details: N2a cells, luminescence, normalized: DMSO 0%, 10 µM staurosporine 100%; series mostly up to 92.2 µM;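 also: compound exposure lasted 16 h at 37 °C before readout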
# Procedure, shortened: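 N2a cells, 1500/well, 5 h settle at 37 °C; cpd 16 h, 37 °C; Caspase-Glo 3/7, 1 h RT; luminescence. Norm: DMSO = 0, 10 uM staurosporine = 100%. AC50, Hill fit.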
# [17] = Cellular Toxicity (caspase-3) NIH 3T3 (AID 666); details: NIH 3T3 caspase-3 activation, apoptosis/toxicity, 0% DMSO, 100% is 100 µM tamoxifen; series mostly up to 92.2 µM;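 also: caspase signal read after 16 h compound exposure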
# Procedure, shortened: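 Luminescence from aminoluciferin released by caspase-3/7 cleavage of a peptide substrate served as read-out. Mouse fibroblast NIH 3T3 cells were exposed to compounds over a concentration range for 16 hours, and AC50 values came from standard Hill modelling.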
# [18] = Cellular Toxicity (caspase-3) Renal Proximal Tubule (AID 667); details: renal proximal tubule cells, primary cells freshly taken from rat, solvent-only wells 0%, staurosporine 100%; series mostly up to 91.7 µM;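 also: cells exposed to compound for 16 hours at 37 °C before detection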
# Procedure, shortened: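 In qHTS format, rat primary proximal tubule cells seeded at 1000 per well are exposed to compounds for 16 hours at 37 °C. An increase in Caspase-Glo 3/7 luminescence indicates caspase activation.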
# Chain of 3',5'-cyclic-AMP phosphodiesterase 4B (Homo sapiens) (Q07343 whole entry, looked up): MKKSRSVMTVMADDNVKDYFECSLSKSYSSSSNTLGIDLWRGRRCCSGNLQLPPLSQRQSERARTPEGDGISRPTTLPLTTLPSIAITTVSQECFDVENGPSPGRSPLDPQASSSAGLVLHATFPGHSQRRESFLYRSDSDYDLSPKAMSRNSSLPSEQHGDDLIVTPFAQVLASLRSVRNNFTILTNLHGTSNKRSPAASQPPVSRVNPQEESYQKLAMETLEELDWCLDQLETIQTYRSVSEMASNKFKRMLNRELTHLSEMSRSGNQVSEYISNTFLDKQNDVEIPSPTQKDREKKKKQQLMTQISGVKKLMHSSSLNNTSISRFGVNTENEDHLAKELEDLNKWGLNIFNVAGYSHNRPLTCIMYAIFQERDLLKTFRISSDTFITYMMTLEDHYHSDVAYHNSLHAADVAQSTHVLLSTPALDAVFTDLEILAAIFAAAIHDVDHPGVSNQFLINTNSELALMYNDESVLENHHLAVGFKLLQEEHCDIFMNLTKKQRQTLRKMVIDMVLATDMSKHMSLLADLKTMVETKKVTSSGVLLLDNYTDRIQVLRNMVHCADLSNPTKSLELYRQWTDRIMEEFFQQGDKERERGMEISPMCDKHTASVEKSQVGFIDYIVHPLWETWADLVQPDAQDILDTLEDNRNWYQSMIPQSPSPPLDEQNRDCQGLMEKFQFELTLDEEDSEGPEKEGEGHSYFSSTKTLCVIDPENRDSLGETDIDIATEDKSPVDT
# Chain of Cytochrome P450 3A4 (Homo sapiens) (P08684 whole entry, looked up): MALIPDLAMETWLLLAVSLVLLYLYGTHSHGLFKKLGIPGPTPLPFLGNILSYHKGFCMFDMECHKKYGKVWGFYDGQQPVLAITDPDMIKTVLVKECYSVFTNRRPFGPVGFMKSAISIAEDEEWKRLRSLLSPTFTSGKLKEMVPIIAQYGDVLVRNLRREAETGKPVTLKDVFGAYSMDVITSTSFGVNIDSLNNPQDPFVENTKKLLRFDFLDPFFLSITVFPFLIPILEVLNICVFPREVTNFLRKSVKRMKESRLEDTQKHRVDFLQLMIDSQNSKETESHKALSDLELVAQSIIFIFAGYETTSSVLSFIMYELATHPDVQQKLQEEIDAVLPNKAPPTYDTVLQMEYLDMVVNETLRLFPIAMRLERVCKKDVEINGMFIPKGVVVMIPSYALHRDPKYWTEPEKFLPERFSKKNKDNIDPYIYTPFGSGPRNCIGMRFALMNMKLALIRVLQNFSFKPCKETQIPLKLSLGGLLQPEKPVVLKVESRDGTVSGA
# Chain of Cytochrome P450 2C9 (Homo sapiens) (P11712 whole entry, looked up): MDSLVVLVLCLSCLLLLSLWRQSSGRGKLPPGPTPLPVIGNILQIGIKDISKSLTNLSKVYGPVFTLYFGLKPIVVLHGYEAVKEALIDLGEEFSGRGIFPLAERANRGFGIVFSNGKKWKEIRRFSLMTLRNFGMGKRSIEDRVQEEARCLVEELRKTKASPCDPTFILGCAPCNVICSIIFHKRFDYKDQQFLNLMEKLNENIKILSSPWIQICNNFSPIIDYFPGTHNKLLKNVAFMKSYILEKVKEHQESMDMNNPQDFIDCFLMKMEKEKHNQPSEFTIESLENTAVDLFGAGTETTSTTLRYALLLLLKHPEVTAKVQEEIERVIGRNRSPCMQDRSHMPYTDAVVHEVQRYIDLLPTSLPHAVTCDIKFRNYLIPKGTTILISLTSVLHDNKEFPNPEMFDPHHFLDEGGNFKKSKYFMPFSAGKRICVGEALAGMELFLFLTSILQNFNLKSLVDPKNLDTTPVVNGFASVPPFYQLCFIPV
smiles,measurement,setting,value
CC1C(=O)OC2C(O)C34C5CC(C(C)(C)C)C36C(OC(=O)C6O)OC4(C(=O)O5)C12O (stereo not drawn),outcome,[1],inactive
COC1CCC(C(=O)c2ccc3nc4c(cc3c2)CCCO4)CC1 (stereo not drawn),Potency,[2],inactive
same,Potency,[3],5.01 µM (active)
Cc1ccc2c(c1)C(=O)[C@]1(O)CCN(c3ccccc3)C1=N2,Potency,[3],inactive
Cc1cc(NC(=O)Nc2ccc(N(C)C)cc2)c2cc(F)cc(F)c2n1,Potency,[4],6.31 µM (active)
same,Potency,[2],6.31 µM (active)
same,Potency,[3],inactive
CC(NCCc1ccc(O)cc1)C(O)c1ccc(O)cc1 (stereo not drawn),Potency,[2],inactive
same,outcome,[5],inactive
COc1ccc2ccc(=O)oc2c1CC=C(C)C,outcome,[5],inactive
C[C@@H]1C[C@H]2[C@@H]3CCC4=CC(=O)C=C[C@]4(C)[C@@]3(F)[C@@H](O)C[C@]2(C)[C@@]1(O)C(=O)CO,outcome,[6],inactive
same,outcome,[7],inactive
same,outcome,[8],inactive
same,outcome,[9],inactive
same,outcome,[10],inactive
same,outcome,[11],inactive
same,outcome,[12],inactive
same,outcome,[13],inactive
same,outcome,[14],inactive
same,outcome,[15],inactive
same,outcome,[16],inactive
same,outcome,[17],inactive
same,outcome,[18],inactive
Cc1ccc(NC(=O)c2cccc(N(C)C)c2)cc1NC(=O)c1ccc(O)cc1,outcome,[1],inactive
same,Potency,[4],inactive
CCC(c1ccc(O)cc1)C(CC)c1ccc(O)cc1 (stereo not drawn),outcome,[5],inactive
O=c1cc(-c2ccc(O)c(O)c2)oc2cc(O)cc(O)c12,outcome,[1],inactive
same,Potency,[3],inactive
CN[C@H]1[C@@H](O[C@@H]2[C@H](O[C@@H]3[C@@H](O)[C@@H](O)[C@@H](N=C(N)N)[C@@H](O)[C@@H]3N=C(N)N)O[C@H](C)[C@@]2(O)C=O)O[C@@H](CO)[C@@H](O)[C@H]1O,outcome,[1],inactive
COc1ccc(CCN(C)CCCOc2ccc(S(=O)(=O)c3[nH]c4ccccc4c3C(C)C)cc2)cc1OC,outcome,[1],inactive
C=C1c2cccc(O)c2C(O)=C2C(=O)[C@@]3(O)C(O)=C(C(N)=O)C(=O)[C@@H](N(C)C)[C@@H]3[C@@H](O)[C@H]12,outcome,[1],inactive
CCCCC(C=O)NC(=O)C(CC(C)C)NC(=O)OCc1ccccc1 (stereo not drawn),outcome,[1],inactive
same,Potency,[3],inactive
